Growth data for eight compounds are collected here from PubChem BioAssay (NCI).

Compounds without any hit were thinned out: in the full panel of roughly 83,000, 20% have a hit.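 Percent growth is the endpoint: 0 to 100 indicates growth inhibition (40 means 60% inhibition), 0 means no net growth, and negative values indicate cell death.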 A number with no mark means an inactive call. Calls of active or inactive are those of the source. Rule for the calls: active = growth percent below 10; inactive = the rest.

Among the test systems are NCI-H23 lung; NCI-H226 lung; NCI-H322M lung; HOP-62 NSCLC; NCI-H460 lung; HOP-92 NSCLC; NCI-H522 lung; A549/ATCC NSCLC; 786-0 renal; COLO 205 colon; DU-145 prostate; K-562 leukemia; MALME-3M melanoma; MDA-MB-231 breast; RXF 393 renal; SF-268 CNS; SF-295 CNS; SF-539 CNS; UACC-257 melanoma; M14 melanoma.
Holding throughout (experiment): NCI-60 one-dose screen, 48 h (100 = growth as untreated, 0 = no growth, -100 = all killed)
Common to all, as to conditions: 10 µM unless noted

`CCCCCCC/C=N/NC(=O)c1ccc(-n2cc(-c3ccccc3)nn2)cc1`: the growth was 87.6% with NCI-H23 lung; 85.2% with NCI-H226 lung; 86.3% in the assay with NCI-H322M lung; 95.8% in the assay with HOP-62 NSCLC; 98.4% in the assay with NCI-H460 lung; 87.1% in the assay with HOP-92 NSCLC. Moreover, the growth in the assay with NCI-H522 lung was 79.9%; in the assay with A549/ATCC NSCLC it was 96%; with 786-0 renal, 92.2%; in the assay with COLO 205 colon, 110%; with DU-145 prostate it was 96.1%; in the assay on K-562 leukemia it was 79.7%. The growth was 78.1% in the assay with MALME-3M melanoma; 74.3% in the assay with MDA-MB-231 breast; 83.5% with RXF 393 renal; 90.1% with SF-268 CNS; 87.8% with SF-295 CNS; 96.5% in the assay with SF-539 CNS. In addition, the growth is 100% in the assay on UACC-257 melanoma and 80.7% with M14 melanoma.

As to `CN1C(=O)N(C)C2C1NN=c1s/c(=C\c3ccc(F)cc3)c(=O)n12` (stereo not given), the growth is 50.8% in the assay on NCI-H23 lung; 62.9% in the assay on NCI-H226 lung; 53.6% in the assay with NCI-H322M lung; 46.7% in the assay on HOP-62 NSCLC; 13% in the assay with NCI-H460 lung; 47% with HOP-92 NSCLC. Besides, the growth is 2.08% (active) in the assay on NCI-H522 lung; 24.8% in the assay on A549/ATCC NSCLC; 40.7% with 786-0 renal; 12.5% in the assay with COLO 205 colon; 58.5% in the assay with DU-145 prostate; 11.4% with K-562 leukemia. Further, the growth in the assay with MALME-3M melanoma was 31.5%; in the assay on MDA-MB-231 breast, 29.4%; in the assay on RXF 393 renal it was 38.5%; in the assay on SF-268 CNS it was 58.7%; in the assay with SF-295 CNS, 28.8%; in the assay on SF-539 CNS it was 29.7%. Further, the growth was 1.68% (active) in the assay with UACC-257 melanoma and 23.1% with M14 melanoma.

In the case of `Cc1nc2c(c(-c3ccccc3)n1)Cc1c(ccc3ccccc13)O2`, the growth with NCI-H23 lung is 97.8%; with NCI-H226 lung, 82.2%; in the assay on NCI-H322M lung, 148%; in the assay on HOP-62 NSCLC, 90.9%; in the assay with NCI-H460 lung it was 98.1%; in the assay on HOP-92 NSCLC it was 81.9%. Further, the growth with NCI-H522 lung is 100%; in the assay on A549/ATCC NSCLC, 96%; with 786-0 renal it was 98.7%; with COLO 205 colon, 100%; in the assay with DU-145 prostate it was 115%; with K-562 leukemia, 132%. For the same compound, the growth in the assay with MALME-3M melanoma was 126%; in the assay on MDA-MB-231 breast, 83%; in the assay with RXF 393 renal it was 105%; in the assay with SF-268 CNS, 94.8%; in the assay with SF-295 CNS it was 112%; in the assay on SF-539 CNS it was 96.7%. The growth was 113% with UACC-257 melanoma and 104% in the assay on M14 melanoma.

On to `Clc1ccc2c(NCCCn3cnc4c(N5CCCC5)nc(Cl)nc43)ccnc2c1`, for which the growth was 98.7% in the assay with NCI-H23 lung; 102% with NCI-H226 lung; 92.7% in the assay with NCI-H322M lung; 91.5% in the assay with HOP-62 NSCLC; 107% in the assay on NCI-H460 lung; 107% in the assay with HOP-92 NSCLC. In addition, the growth in the assay on NCI-H522 lung is 91.5%; in the assay on A549/ATCC NSCLC, 96.5%; in the assay on 786-0 renal it was 96.4%; in the assay on COLO 205 colon it was 88.2%; with DU-145 prostate, 106%; in the assay on K-562 leukemia, 90.4%. In addition, the growth in the assay with MALME-3M melanoma was 101%; with MDA-MB-231 breast, 89.8%; in the assay on RXF 393 renal it was 123%; in the assay on SF-268 CNS, 94.4%; with SF-295 CNS it was 101%; with SF-539 CNS, 99.1%. The results for the growth in the assay on UACC-257 melanoma and in the assay with M14 melanoma were 102% and 93.9%, respectively.

Turning to `CCCCCCCCCCCCCC[n+]1ccc2c(C)c3c(c(C)c2c1)c1cc(O)ccc1n3CC`, the growth was -64% (active) in the assay on NCI-H23 lung; -40.5% (active) in the assay on NCI-H226 lung; -62% (active) in the assay with NCI-H322M lung; -57.1% (active) in the assay with HOP-62 NSCLC; -67.7% (active) in the assay on NCI-H460 lung; -84.4% (active) in the assay with HOP-92 NSCLC. The growth with NCI-H522 lung is -42.9% (active); in the assay on A549/ATCC NSCLC, 7.99% (active); in the assay with 786-0 renal, -73.4% (active); in the assay with COLO 205 colon it was -69.9% (active); in the assay on DU-145 prostate it was -93.4% (active); with K-562 leukemia it was -55.7% (active). Besides, the growth in the assay with MALME-3M melanoma was -84.7% (active); in the assay on MDA-MB-231 breast, -74.6% (active); with RXF 393 renal, -63.3% (active); in the assay on SF-268 CNS, -82.7% (active); in the assay with SF-295 CNS, -54.3% (active); in the assay on SF-539 CNS it was -83.9% (active). In addition, the growth with UACC-257 melanoma was -69.3% (active); in the assay on M14 melanoma, -86.7% (active).

`C=CN(C(=O)N1CCN(c2cc3c(cc2F)c(=O)c(C(=O)O)cn3C2CC2)CC1)c1nc(-c2ccc(C)cc2)cs1`: the growth was 13.4% in the assay on NCI-H23 lung; 35.4% with NCI-H226 lung; 20.8% with NCI-H322M lung; 17.9% in the assay on HOP-62 NSCLC; 9.77% (active) with NCI-H460 lung; -10.4% (active) in the assay with HOP-92 NSCLC. For the same compound, the growth is 5.65% (active) in the assay on NCI-H522 lung; 15.7% with A549/ATCC NSCLC; 22.8% with 786-0 renal; 16.7% in the assay with COLO 205 colon; 24.7% with DU-145 prostate; 18.5% in the assay with K-562 leukemia. Besides, the growth is 48.2% in the assay with MALME-3M melanoma; 21.5% in the assay on MDA-MB-231 breast; 6.69% (active) with RXF 393 renal; 26.3% in the assay on SF-268 CNS; -5.02% (active) in the assay with SF-295 CNS; 20.2% in the assay with SF-539 CNS. For the same compound, the growth in the assay on UACC-257 melanoma was 54.2%; in the assay on M14 melanoma, 31.4%.

For `COC(=O)c1ccc(-n2cc(CCCOS(=O)(=O)c3ccc(F)cc3)nn2)cc1`, the growth is 98.1% in the assay with NCI-H23 lung; 97.9% with NCI-H226 lung; 102% in the assay with NCI-H322M lung; 106% with HOP-62 NSCLC; 102% in the assay with NCI-H460 lung; 100% in the assay on HOP-92 NSCLC. The growth with NCI-H522 lung is 93.7%; with A549/ATCC NSCLC, 97%; in the assay with 786-0 renal it was 97.1%; with COLO 205 colon, 107%; with DU-145 prostate it was 107%; in the assay on K-562 leukemia, 95.5%. Besides, the growth in the assay on MALME-3M melanoma was 98.6%; in the assay on MDA-MB-231 breast, 106%; in the assay on RXF 393 renal, 105%; in the assay on SF-268 CNS, 98.6%; with SF-295 CNS it was 102%; in the assay with SF-539 CNS it was 96.7%. In addition, the growth with UACC-257 melanoma was 97.2%; in the assay with M14 melanoma, 104%.

Turning to `CN1CCN(CC(=O)N(C)c2ccc(N=C(c3ccccc3)c3c(O)[nH]c4ccc([N+](=O)[O-])cc34)cc2)CC1`, the growth in the assay on NCI-H23 lung is 80.4%; in the assay on NCI-H226 lung it was 61.9%; with NCI-H322M lung it was 82.4%; in the assay with HOP-62 NSCLC, 85.1%; with NCI-H460 lung, 54.5%; in the assay with HOP-92 NSCLC, 87.9%. Besides, the growth is 86.8% in the assay on NCI-H522 lung; 46.7% in the assay with A549/ATCC NSCLC; 44.3% with 786-0 renal; 28.6% with COLO 205 colon; 51.3% in the assay with DU-145 prostate; 5.2% (active) with K-562 leukemia. Moreover, the growth is 84% in the assay on MALME-3M melanoma; 63.5% in the assay with MDA-MB-231 breast; 28.2% with RXF 393 renal; 74.3% in the assay on SF-268 CNS; 53.9% with SF-295 CNS; 36.1% in the assay with SF-539 CNS. Moreover, the growth with UACC-257 melanoma was 103%; with M14 melanoma, 36.3%.
